From PubChem BioAssay AID651616 (The Scripps Research Institute Molecular Screening Center, 2012) come the findings set out here.

Usually inhibition stands for the drop in the measured response relative to a control, in per cent.

The whole screen tested about 5,600 compounds, of which about 4,400 (79%) were called active. The set was probably picked from earlier hits. These entries were drawn from the full list. Unmarked numbers belong to inactive results. No stated cut-off is given here; in the data, active means inhibition above about 27%; inactive means the rest.

The experiment deals with Fructose-bisphosphate aldolase (Mycobacterium tuberculosis (strain ATCC 25618 / H37Rv)) (UniProt P9WQA3). As to the kind of experiment: M. tuberculosis aldolase blockers, biochemical, fluorescence, strain H37Rv, confirmation (AID 651616).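 Further: 0% = vehicle wells and 100% = reference inhibitor wells.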 The following applies: purified M. tuberculosis FBA, fluorescence read-out, at 1 µM, stronger effect = higher value.
Chain of Fructose-bisphosphate aldolase (Mycobacterium tuberculosis (strain ATCC 25618 / H37Rv)) (P9WQA3 whole entry, looked up): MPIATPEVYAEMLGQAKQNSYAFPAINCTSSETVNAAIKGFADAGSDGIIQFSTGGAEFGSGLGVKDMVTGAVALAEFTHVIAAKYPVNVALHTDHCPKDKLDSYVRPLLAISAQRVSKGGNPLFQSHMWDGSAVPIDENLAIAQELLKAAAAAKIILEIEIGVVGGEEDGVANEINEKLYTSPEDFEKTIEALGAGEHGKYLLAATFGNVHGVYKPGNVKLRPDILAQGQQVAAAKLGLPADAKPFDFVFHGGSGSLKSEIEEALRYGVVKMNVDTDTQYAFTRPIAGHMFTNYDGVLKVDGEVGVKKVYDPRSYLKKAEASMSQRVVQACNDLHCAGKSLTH
Regarding `CCc1c(C)c2ccc(OC3CCCCC3=O)cc2oc1=O` (stereo not drawn), the inhibition was 99.7% (active).

Turning to `CN1C(=O)c2ccc(NC(=O)C3CCCCC3)cc2C1=O`, the inhibition is 2.86%.

`C#Cc1cc(N2CCN(C(=O)c3ccoc3)CC2)n2nc(-c3cccc(Cl)c3)cc2n1`: the inhibition is 85.9% (active).

As to `CN(C(=O)c1ccccn1)c1nnc(-c2ccccn2)s1`, the inhibition is 618% [above what the read-out allows, likely interference] (active).

On to `CN(C)Cc1c(O)ccc2c(=O)c(-c3ccccc3Cl)coc12`, for which the inhibition is 9.64%.

Regarding `COC(=O)c1cc(-c2cccs2)nc2ccccc12`, the inhibition is 136% (active).

For the molecule `COCc1cc(=O)[nH]c2cc(NC(=O)C(F)(F)F)c(C)cc12`, the inhibition was 73% (active).

With `CCCCNc1c(-c2cccc(Sc3ccc(OC)cc3)c2)nc2ccccn12`, the inhibition is 35.1% (active).

`COCc1cc(=O)n2[nH]c(C)c(-c3ccccc3)c2n1`: the inhibition is 50.6% (active).

In the case of `CCc1cc(=O)oc2c(C)c(OCC(=O)N3CC[C@@]4(O)CCCC[C@H]4C3)ccc12`, the inhibition is 130% (active).

In the case of `COCC(C)OC(=O)c1c(N)n(CCCN2CCOCC2)c2nc3ccccc3nc12` (stereo not drawn), the inhibition is -0.37%.

For `COc1cc(C(F)(F)F)nc2c(Br)c(C(C)(C)C)nn12`, the inhibition is 66.4% (active).

Turning to `O=C(NCc1ccccc1)c1onc(CSc2nc3ccccc3[nH]2)c1C(=O)NCc1ccccc1`, the inhibition is 74.2% (active).

As to `COc1ccc2c(c1)cc1n2CCN=C1NN`, the inhibition is 108% (active).

With `COc1cc(/C=C/c2ccc(/C=C/c3cc(OC)c(OC)c(OC)c3)cc2)cc(OC)c1OC`, the inhibition was 27.4% (active).

On to `COc1ccccc1NC(=O)COc1ccc(C(=O)OCC(=O)N(C(C)C)C(C)C)cc1OC`, for which the inhibition was 0.36%.

As for `CC(OC(=O)c1ccccc1NCCO)C(=O)Nc1ccnn1C(C)C` (stereo not drawn), the inhibition was 81.6% (active).

For the molecule `Cc1ccc(-c2nc(C#N)c(NCCCn3ccnc3)o2)cc1`, the inhibition is 41.3% (active).

`Fc1ccc(COc2cccc(-c3n[nH]c(=S)o3)c2)cc1`: the inhibition was 169% (active).

As for `COc1ccc(-c2ccc(C(=O)NCCN3CCOCC3)c3occc23)c(C)c1`, the inhibition was 72% (active).

As for `Cc1cc(=O)oc2c3c(cc(OCC(=O)NCC(O)c4ccccc4)c12)OC(C)(C)CC3` (stereo not drawn), the inhibition was 62% (active).

`CCOC(=O)c1[nH]c2ccc(OC)cc2c1NC(=O)CCN1CCN(Cc2ccccc2)CC1`: the inhibition is 3.58%.

Turning to `CCCc1cc(=O)oc2c(C)c(OCC(=O)N3CCC(C(=O)O)CC3)ccc12`, the inhibition was -5.02%.

Turning to `COc1ccc(-c2nc3cc(C)ccn3c2NC2CCCCC2)cc1SC1CCCCC1`, the inhibition is 53.2% (active).

Consider `Cc1cccc(NC(=O)c2sc3nc(N4CCOCC4)c4c(c3c2N)CCCC4)c1`, for which the inhibition was 108% (active).

`Cc1cc(S(=O)(=O)c2cc3ccc(O)c(C)c3oc2=O)ccc1F`: the inhibition was 44.7% (active).

On to `CC12CCC(C(=O)N3CCN(c4ncccn4)CC3)(c3nc4ccccc4nc31)C2(C)C` (stereo not drawn), for which the inhibition is 195% (active).

As to `O=C(NCCN1CCN(Cc2ccccc2)CC1)c1cc2c(=O)[nH]c3ccccc3c2s1`, the inhibition was 133% (active).

On to `Cc1cc(C)c2c(n1)sc1c(=O)n(-c3ccccc3)c(=O)[nH]c12`, for which the inhibition is 75.8% (active).

For the molecule `CN(CCOc1ccccc1)C(=O)c1cc(-c2ccco2)nc2ccccc12`, the inhibition is 5.04%.

Regarding `O=C(c1cc(-c2ccco2)nc2ccccc12)N(Cc1nnc(-c2ccc(Cl)cc2)o1)C1CC1`, the inhibition is 120% (active).

With `CCOc1ccc(-c2nnc(-c3ccco3)o2)cc1`, the inhibition is 106% (active).

For `Cc1cc(=O)n2[nH]c(-c3cccc(Cl)c3)cc2n1`, the inhibition was 107% (active).

For `CCNC(=S)Nc1ccc2c(c1)c(=O)n(C)n2Cc1ccc(Cl)cc1`, the inhibition was 3.5%.

In the case of `Brc1cnc2ccccc2c1N1CCCCC1`, the inhibition was 83.3% (active).

For `COc1ccccc1-c1oc2ccccc2c1C#CCCCCO`, the inhibition was 170% (active).

As to `C=CCn1cc(-c2cccc(C(F)(F)F)c2)cc(C#N)c1=O`, the inhibition was 0.59%.

Consider `Cc1noc(C)c1COc1ccc2ccc(=O)oc2c1`, for which the inhibition is 55.1% (active).

As to `CCCCn1c(-c2cccc(C)c2)nc2cc3[nH]c(=O)c(C(C)C)nc3cc21`, the inhibition is 34.1% (active).

As for `Nc1ccccc1C(=O)NC1CCCCNC1=O` (stereo not drawn), the inhibition is 151% (active).

Turning to `N#CC1(Nc2ccc3c4c(cccc24)CC3)CCCCC1`, the inhibition was 119% (active).

As for `CCOC(=O)N1CCN(C(=O)c2cc3c(ccc4ccccc43)oc2=O)CC1`, the inhibition was 4.05%.

With `CC(C)n1ncc2c(C(=O)NCc3ccccc3CN(C)C)cc(C3CC3)nc21`, the inhibition is 144% (active).

Take `CCCN(C(=O)CSc1nnc(N)s1)c1c(N)n(Cc2ccccc2)c(=O)[nH]c1=O`: the inhibition was 59.2% (active).

For `Cc1ccn2c(c1)nc(=O)c1cc(S(=O)(=O)N3CCC(C)CC3)ccc12`, the inhibition was 5.35%.

Take `Cn1cc(-c2ccccc2)cc(C#N)c1=O`: the inhibition is 79.6% (active).

For `O=C(O)/C=C/c1cn(-c2ccccc2)nc1-c1cccs1`, the inhibition was 92.4% (active).

As for `CN(C)S(=O)(=O)c1ccc(N/C=C(\[N+](=O)[O-])S(=O)(=O)c2ccccc2)cc1`, the inhibition was 2.34%.

For the molecule `COc1ccc2sc(-c3ccc(N(C)C)cc3)c(-c3ccc4cc[nH]c4c3)c2c1`, the inhibition was 59.8% (active).

Take `CCCCN(CCCC)CC(O)Cn1c2ccccc2c(=O)c2ccccc21` (stereo not drawn): the inhibition was 113% (active).

`C[C@H]1CN([C@@H](C)CO)C(=O)c2cc(Br)cnc2O[C@H]1CN(C)S(=O)(=O)c1cccs1`: the inhibition is 8.79%.

Turning to `CCCS(=O)(=O)Nc1c(C(=O)O)[nH]c2ccccc12`, the inhibition is 54.9% (active).

As for `CCCn1c(=O)c(-c2ccccc2)c(O)c2ccccc21`, the inhibition is 94.4% (active).

For `Cc1ccc(S(=O)(=O)N2CCN(C(=O)CSc3cc(C)ccc3C)CC2)c(C)c1`, the inhibition is 164% (active).

`C=CCn1c(CCNC(=O)c2ccccc2F)nnc1SCC(=O)Nc1ccc(OC)cc1`: the inhibition was 586% [above what the read-out allows, likely interference] (active).

Regarding `O=c1oc2ccccc2cc1-c1cn(-c2ccccc2)c(=S)[nH]1`, the inhibition is 17.6%.

Take `COCCCNC(=O)/C(C#N)=C/c1c(N2CCCCCC2)nc2ccccn2c1=O`: the inhibition was 60.9% (active).

On to `O=C(NCCc1ccccc1)c1ccc2c(c1)N(Cc1ccccc1)CCS2`, for which the inhibition is 42.5% (active).

Turning to `COc1cc(OC)cc(C(=O)Nc2ccc(-c3nc4ccccc4o3)c(O)c2)c1`, the inhibition is 148% (active).

Turning to `CC(C)(C)Nc1c(-c2cccs2)nc2ccccn12`, the inhibition is 146% (active).

For `Cc1cc(C)c2nc(-c3ccco3)cc(C(=O)O)c2c1`, the inhibition was 3.93%.

Turning to `Cc1cc(C)c2nc3nc(C)cc(C)c3c(N)c2c1`, the inhibition is 41.1% (active).

With `Cc1ccc(-c2nc3ccccc3c(=O)n2-c2ccc(Br)cn2)cc1`, the inhibition is 98.1% (active).

Take `CCN(CC)CCCNC(=O)c1cc2c(=O)[nH]c3ccc(C)cc3c2s1`: the inhibition was 137% (active).

Take `CC[C@@H]1Cc2cc(O)ccc2C2=C1c1ccc(O)cc1C[C@H]2CC`: the inhibition was 109% (active).

Take `CCOC(=O)Cc1c(C)nc2c(C#N)c(C)nn2c1C`: the inhibition is 63.7% (active).

In the case of `Cc1coc2c1c(C)cc1oc(=O)c(CC(=O)NCC(=O)N[C@H](C(=O)O)C(C)C)c(C)c12`, the inhibition is 52.1% (active).

Regarding `Cc1cc(C)c(-c2c(O)c3ccccc3n(C)c2=O)c(C)c1`, the inhibition was 78.7% (active).

Turning to `COCCNc1nc(-n2nc(C)cc2C)nc2sc3c(c12)CCCC3`, the inhibition was 109% (active).

For the molecule `CCCNC(=O)c1c(N)n(-c2ccc(S(N)(=O)=O)cc2)c2nc3ccccc3nc12`, the inhibition is 25.9%.

`CCCC1OC23CCCCC2C(C#N)(C#N)C1(C#N)C(=N)O3` (stereo not drawn): the inhibition was -0.85%.

With `CCc1c(C)nc2cc(C)[nH]n2c1=O`, the inhibition is 45.6% (active).

Turning to `Cn1nc(-c2ccc(Cl)cc2)c2cc(C(=O)NCc3ccco3)sc21`, the inhibition is 47.8% (active).

Consider `CS(=O)(=O)Nc1ccc(C2=NN(S(C)(=O)=O)C(c3cccs3)C2)cc1` (stereo not drawn), for which the inhibition was 2.17%.

For the molecule `CC(C)Cn1c(N)c(C(=O)NCc2cccs2)c2nc3ccccc3nc21`, the inhibition is 41.1% (active).

Regarding `Nc1ccccc1-c1nc2ccncc2[nH]1`, the inhibition was 3.13%.

Turning to `Cc1ccc(C2Nc3cccc4cccc(c34)N2)cc1`, the inhibition is 177% (active).

Regarding `CCC1C(=O)c2ccccc2N(C)C1=O` (stereo not drawn), the inhibition is 7.44%.

In the case of `COc1ccc2oc(=O)c(C(=O)NCc3ccccn3)cc2c1`, the inhibition is 10.3%.

As to `Cc1nc2ccc(NC(=O)N3CCC(c4ccccc4)C3)cc2nc1C` (stereo not drawn), the inhibition was 98.1% (active).

On to `CCCC/C=C/c1cccc2nncn12`, for which the inhibition is 68.8% (active).

For the molecule `CN(C(=O)c1cc2c(=O)n3ccccc3nc2s1)C1CCCCC1`, the inhibition is 50.9% (active).

Take `CC1=CC2=NC(=O)CC(C)(C(=O)N(CC(=O)NC(C)(C)C)Cc3ccccc3)N2C=C1` (stereo not drawn): the inhibition was 4.13%.

In the case of `O=C1NC(c2cccc(Cl)c2)Nc2ccccc21` (stereo not drawn), the inhibition is 102% (active).

As to `COCc1cc(=O)oc2cc(NS(=O)(=O)c3ccc(C)cc3)ccc12`, the inhibition is 62.7% (active).

As for `COc1cccc(NC(=O)CN(C)CC(=O)Nc2ccc3c(c2)CCC3)c1`, the inhibition was 89% (active).

Turning to `CC(C)CN1CCNC(=O)C1CC(=O)N(C)CC1CCOCC1` (stereo not drawn), the inhibition was 138% (active).

On to `COCCCNC(=S)N(CCN(C)C)Cc1cc2cc3c(cc2[nH]c1=O)OCCO3`, for which the inhibition was 43.2% (active).

With `c1ccc(Cc2c(-c3ccco3)nc3c4ccccc4ccn23)cc1`, the inhibition was 137% (active).

For the molecule `CC(C)n1c(-c2cccs2)nc2ccccc21`, the inhibition is 87% (active).

Take `Cc1cc(=O)oc2c1ccc1ccccc12`: the inhibition was 88.8% (active).

Regarding `CCOC(=O)c1c(-c2ccccc2)oc2ccc(OCC(=O)NN)cc12`, the inhibition is 108% (active).

Regarding `O=C(Nc1cccc2ccccc12)N1CCC2(CC1)OCCO2`, the inhibition was 124% (active).

`COc1ccc(-n2cc(CNC3CCOCC3)c(-c3cccc(F)c3)n2)cc1`: the inhibition was 18.8%.

For the molecule `c1ccc2c(NC3C4CC5CC(C4)CC3C5)nc(N3CCOCC3)nc2c1` (stereo not drawn), the inhibition is 134% (active).

In the case of `COc1cccc(NC(=O)CN(C)C(=O)/C=C/c2cc(OC)ccc2OC)c1`, the inhibition was 105% (active).

Take `COc1ccc(-c2cc(C(=O)N(C)Cc3ccccc3)c3ccccc3n2)cc1`: the inhibition was -2.17%.

In the case of `COC(=O)COc1cc(C)cc2oc(=O)c3c(c12)CCCC3`, the inhibition is 124% (active).
